The term AC50 denotes the concentration at which the activity in the assay is half-maximal.

Structures are written as SMILES. Active and inactive are the calls of the source. Rule for the calls: active = hit-call score of the fitted dose curve at least 0.9, where 1 is the maximum; inactive = score below 0.9.

Holding throughout (conditions): mRNA level, 48 h; actives raise or lower the signal
Read-out in experiment [1]: Insulin Like Growth Factor 1 (IGF1), IGF1 (gene 3479)
The experiment in a line: LTEA_HepaRG_IGF1: Life Technologies and Expression Analysis (LTEA) Assay for Insulin Like Growth Factor 1 (IGF1) using HepaRG (AID 2283506). In outline:
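Differentiated human HepaRG cells were dosed for 48 h in serum-free induction medium with 0.5% DMSO, eight half-log concentrations up to 100 uM, in duplicate. IGF1 mRNA was quantified by qRT-PCR normalized to ACTB, GAPDH, POLR2A; bidirectional fitting versus DMSO.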

Read-out in experiment [2]: Intercellular Adhesion Molecule 1 (ICAM1), ICAM1 (gene 3383)
As to the kind of experiment: LTEA_HepaRG_ICAM1: Life Technologies and Expression Analysis (LTEA) Assay for Intercellular Adhesion Molecule 1 (ICAM1) using HepaRG (AID 2283507). An outline of the steps: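 Using the human liver line HepaRG, compounds are tested in duplicate over 48 h at concentrations up to 100 uM. Expression is determined by TaqMan qRT-PCR, normalized to endogenous controls, and analysed relative to 0.5% DMSO vehicle.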

Read-out in experiment [3]: Insulin-like growth factor-binding protein 1 (IGFBP1), IGFBP1 (gene 3484)
The experiment in a line: LTEA_HepaRG_IGFBP1: Life Technologies and Expression Analysis (LTEA) Assay for Insulin-like growth factor-binding protein 1 (IGFBP1) using HepaRG (AID 2283508). An outline of the steps: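 HepaRG, 48 h, 8 conc. (max 100 uM, half-log), duplicates, 0.5% DMSO. Readout: TaqMan qRT-PCR, ACTB/GAPDH/POLR2A normalisation. Fit: bidirectional vs DMSO.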

Read-out in experiment [4]: Interleukin 6 (IL6), IL6 (gene 3569)
As to the kind of experiment: LTEA_HepaRG_IL6: Life Technologies and Expression Analysis (LTEA) Assay for Interleukin 6 (IL6) using HepaRG (AID 2283509). In outline:
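Differentiated human HepaRG cells, plated 48 h then switched to serum-free induction medium, were exposed in duplicate for 48 h to eight half-log concentrations up to 100 uM in 0.5% DMSO. IL6 mRNA measured by qRT-PCR, normalized to ACTB/GAPDH/POLR2A.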

Read-out in experiment [5]: Interleukin 6 Receptor (IL6R), IL6R (gene 3570)
The experiment in a line: LTEA_HepaRG_IL6R: Life Technologies and Expression Analysis (LTEA) Assay for Interleukin 6 Receptor (IL6R) using HepaRG (AID 2283510). An outline of the steps:
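Differentiated human HepaRG cells, plated 48 h then switched to serum-free induction medium, were dosed in duplicate for 48 h at eight half-log concentrations up to 100 uM in 0.5% DMSO. IL6R mRNA quantified by qRT-PCR, normalized to ACTB/GAPDH/POLR2A; bidirectional fit versus DMSO.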

Read-out in experiment [6]: Keratin 19 (KRT19), KRT19 (gene 3880)
As to the kind of experiment: LTEA_HepaRG_KRT19: Life Technologies and Expression Analysis (LTEA) Assay for Keratin 19 (KRT19) using HepaRG (AID 2283512). An outline of the steps: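 Readout is qRT-PCR of KRT19 mRNA, normalized to ACTB, GAPDH and POLR2A, from HepaRG cells treated 48 h with eight-point half-log dilutions topping at 100 uM. Activity in either direction is scored relative to 0.5% DMSO vehicle.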

Read-out in experiment [7]: JUN Transcription Factor, JUN (gene 3725)
As to the kind of experiment: LTEA_HepaRG_JUN: Life Technologies and Expression Analysis (LTEA) Assay for JUN Transcription Factor using HepaRG (AID 2283513). In outline:
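Differentiated HepaRG cells were exposed to chemicals for 48 h in serum-free induction medium, 8 concentrations from 100 uM in half-log steps, 0.5% DMSO vehicle, in duplicate. JUN mRNA was quantified by TaqMan qRT-PCR, normalized to ACTB, GAPDH, POLR2A.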

Read-out in experiment [8]: Lipase C (LIPC), LIPC (gene 3990)
The experiment in a line: LTEA_HepaRG_LIPC: Life Technologies and Expression Analysis (LTEA) Assay for Lipase C (LIPC) using HepaRG (AID 2283514). In outline: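 Differentiated human HepaRG cells in serum-free induction medium were exposed in duplicate for 48 h to eight concentrations (top 100 uM, half-log steps, 0.5% DMSO). LIPC mRNA was quantified by TaqMan qRT-PCR, normalized to ACTB, GAPDH and POLR2A, with bidirectional fitting versus DMSO.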

Read-out in experiment [9]: Lipoprotein lipase (LPL), LPL (gene 4023)
As to the kind of experiment: LTEA_HepaRG_LPL: Life Technologies and Expression Analysis (LTEA) Assay for Lipoprotein lipase (LPL) using HepaRG (AID 2283515). In outline:
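Differentiated human HepaRG cells in serum-free induction medium were exposed in duplicate for 48 h to eight half-log concentrations (top 100 uM) in 0.5% DMSO. LPL mRNA was quantified by TaqMan qRT-PCR, normalized to ACTB, GAPDH and POLR2A.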

Read-out in experiment [10]: MicroRNA 122 (MIR122), gene 406906
The experiment in a line: LTEA_HepaRG_MIR122: Life Technologies and Expression Analysis (LTEA) Assay for MicroRNA 122 (MIR122) using HepaRG (AID 2283516). Note: the transcript read is the microRNA miR-122. In outline:
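Differentiated human HepaRG cells were exposed 48 h in serum-free induction medium to eight half-log concentrations (top 100 uM, 0.5% DMSO). Transcript level was measured by TaqMan qRT-PCR, normalized to ACTB, GAPDH and POLR2A, and fitted bidirectionally versus DMSO.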

Read-out in experiment [11]: matrix metalloproteinase-10 (MMP10), MMP10 (gene 4319)
As to the kind of experiment: LTEA_HepaRG_MMP10: Life Technologies and Expression Analysis (LTEA) Assay for matrix metalloproteinase-10 (MMP10) using HepaRG (AID 2283517). An outline of the steps:
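HepaRG, collagen I, ~100,000 cells/well; serum-free induction medium; 48 h exposure, duplicate, 8-pt half-log to 100 uM, 0.5% DMSO. Readout: TaqMan qRT-PCR, normalized to ACTB/GAPDH/POLR2A; bidirectional fit vs DMSO.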

Read-out in the next experiment: MYC, MYC (gene 4609)
The experiment in a line: LTEA_HepaRG_MYC: Life Technologies and Expression Analysis (LTEA) Assay for MYC using HepaRG (AID 2283518). In outline: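 Expression changes were scored by TaqMan qRT-PCR with ACTB, GAPDH and POLR2A normalization. Cultures in serum-free induction medium received duplicate 8-point concentration series, highest 100 uM, for 48 h; DMSO (0.5%) served as baseline.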

Read-out in experiment [12]: matrix metalloproteinase-3 (MMP3), MMP3 (gene 4314)
The experiment in a line: LTEA_HepaRG_MMP3: Life Technologies and Expression Analysis (LTEA) Assay for matrix metalloproteinase-3 (MMP3) using HepaRG (AID 2283519). An outline of the steps:
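Differentiated human HepaRG cells, plated 48 h on collagen I, were exposed in duplicate for 48 h in serum-free induction medium to eight half-log concentrations up to 100 uM in 0.5% DMSO. MMP3 mRNA was quantified by TaqMan qRT-PCR, normalised to ACTB, GAPDH and POLR2A.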

Read-out in experiment [13]: Paternally Expressed 10 (PEG10), PEG10 (gene 23089)
The experiment in a line: LTEA_HepaRG_PEG10: Life Technologies and Expression Analysis (LTEA) Assay for Paternally Expressed 10 (PEG10) using HepaRG (AID 2283520). An outline of the steps: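 Differentiated HepaRG cells, plated 48 h then switched to serum-free induction medium, were exposed in duplicate for 48 h to eight half-log concentrations topping at 100 uM in 0.5% DMSO. PEG10 mRNA was quantified by TaqMan qRT-PCR, normalised to ACTB, GAPDH and POLR2A.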

Read-out in experiment [14]: Nuclear factor NF-kappa-B p105 subunit (Homo sapiens) (UniProt P19838)
As to the kind of experiment: LTEA_HepaRG_NFKB1: Life Technologies and Expression Analysis (LTEA) Assay for Nuclear Factor Kappa B Subunit 1 (NFKB1) using HepaRG (AID 2283521).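 For outcome: TaqMan qRT-PCR transcript normalised to ACTB GAPDH and POLR2A housekeeping genes.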 An outline of the steps: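 HepaRG, 48 h exposure; 8-pt half-log series from 100 uM in 0.5% DMSO; duplicates. Readout: NFKB1 mRNA by qRT-PCR (Fluidigm arrays), housekeeping-normalized. Gain/loss fit vs DMSO baseline.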

Read-out in experiment [15]: Protein phosphatase 2A (PPP2R4), PTPA (gene 5524)
As to the kind of experiment: LTEA_HepaRG_PPP2R4: Life Technologies and Expression Analysis (LTEA) Assay for Protein phosphatase 2A (PPP2R4) using HepaRG (AID 2283522). An outline of the steps:
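Differentiated HepaRG cells in serum-free induction medium were exposed in duplicate for 48 h to eight concentrations, top 100 uM with half-log dilutions, in 0.5% DMSO. PPP2R4 mRNA was quantified by TaqMan qRT-PCR, normalized to ACTB, GAPDH and POLR2A.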

Read-out in experiment [16]: Phosphatase and tensin (PTEN), PTEN (gene 5728)
As to the kind of experiment: LTEA_HepaRG_PTEN: Life Technologies and Expression Analysis (LTEA) Assay for Phosphatase and tensin (PTEN) using HepaRG (AID 2283523). An outline of the steps: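 Differentiated human HepaRG cells, plated 48 h then switched to serum-free induction medium, were exposed in duplicate for 48 h to eight half-log concentrations up to 100 uM in 0.5% DMSO. PTEN mRNA measured by TaqMan qRT-PCR, normalized to ACTB/GAPDH/POLR2A, bidirectional fit versus DMSO.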

Read-out in experiment [17]: solute carrier (SLC22A1), SLC22A1 (gene 6580)
As to the kind of experiment: LTEA_HepaRG_SLC22A1: Life Technologies and Expression Analysis (LTEA) Assay for solute carrier (SLC22A1) using HepaRG (AID 2283524). An outline of the steps: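 Human HepaRG cells were plated 48 h, switched to serum-free induction medium, then exposed in duplicate for 48 h to 8-point half-log series from 100 uM in 0.5% DMSO. SLC22A1 mRNA measured by qRT-PCR, normalized to ACTB/GAPDH/POLR2A, fitted bidirectionally versus DMSO.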

Read-out in experiment [18]: Pyruvate Dehydrogenase Kinase 4 (PDK4), PDK4 (gene 5166)
As to the kind of experiment: LTEA_HepaRG_PDK4: Life Technologies and Expression Analysis (LTEA) Assay for Pyruvate Dehydrogenase Kinase 4 (PDK4) using HepaRG (AID 2283525). In outline: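 Differentiated human HepaRG cells, pre-cultured 48 h, were exposed in duplicate for 48 h in serum-free induction medium to eight half-log concentrations up to 100 uM in 0.5% DMSO. PDK4 mRNA was quantified by qRT-PCR, normalized to ACTB, GAPDH and POLR2A, bidirectional fitting versus DMSO.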

Read-out in experiment [19]: Potassium channel subfamily K member 1 (KCNK1), KCNK1 (gene 3775)
As to the kind of experiment: LTEA_HepaRG_KCNK1: Life Technologies and Expression Analysis (LTEA) Assay for Potassium channel subfamily K member 1 (KCNK1) using HepaRG (AID 2283511). An outline of the steps: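 Differentiated human HepaRG cells in serum-free induction medium were exposed in duplicate for 48 h to 8 half-log concentrations up to 100 uM in 0.5% DMSO. KCNK1 mRNA was measured by TaqMan qRT-PCR, normalized to ACTB, GAPDH and POLR2A, and fitted bidirectionally versus DMSO.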

Nuclear factor NF-kappa-B p105 subunit (Homo sapiens), sequence (P19838 whole entry, looked up): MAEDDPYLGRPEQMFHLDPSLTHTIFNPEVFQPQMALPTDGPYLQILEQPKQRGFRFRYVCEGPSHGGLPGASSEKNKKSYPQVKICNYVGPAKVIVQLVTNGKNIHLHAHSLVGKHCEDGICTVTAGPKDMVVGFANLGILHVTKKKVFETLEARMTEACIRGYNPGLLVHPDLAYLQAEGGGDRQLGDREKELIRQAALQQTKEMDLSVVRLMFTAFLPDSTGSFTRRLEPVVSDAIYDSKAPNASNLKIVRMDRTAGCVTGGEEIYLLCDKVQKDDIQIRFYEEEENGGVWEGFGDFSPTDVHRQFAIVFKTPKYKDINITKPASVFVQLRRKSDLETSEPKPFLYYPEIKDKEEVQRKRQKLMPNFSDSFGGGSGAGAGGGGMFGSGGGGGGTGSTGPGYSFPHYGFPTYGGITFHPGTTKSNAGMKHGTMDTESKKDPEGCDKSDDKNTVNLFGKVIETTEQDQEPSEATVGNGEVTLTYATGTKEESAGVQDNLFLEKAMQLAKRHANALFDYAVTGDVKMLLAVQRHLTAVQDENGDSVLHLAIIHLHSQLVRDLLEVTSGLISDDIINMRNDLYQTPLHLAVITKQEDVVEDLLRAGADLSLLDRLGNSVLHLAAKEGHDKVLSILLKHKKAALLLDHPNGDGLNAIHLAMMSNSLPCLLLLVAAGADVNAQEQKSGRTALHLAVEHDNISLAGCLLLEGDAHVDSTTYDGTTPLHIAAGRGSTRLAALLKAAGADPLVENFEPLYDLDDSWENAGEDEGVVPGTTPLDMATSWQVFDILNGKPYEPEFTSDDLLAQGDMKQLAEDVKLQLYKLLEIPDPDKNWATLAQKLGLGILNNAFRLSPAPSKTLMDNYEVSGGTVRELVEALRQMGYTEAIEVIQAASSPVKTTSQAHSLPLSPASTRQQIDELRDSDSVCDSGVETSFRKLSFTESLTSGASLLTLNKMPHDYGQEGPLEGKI

Turning to `CCCCCCCC=O`, the call in [1], in experiment [2], in [3], in [4], in experiment [5] and in experiment [7] was inactive. In addition, the outcome is “inactive” in experiment [8]; “inactive” in experiment [9]; “inactive” in [10]; “inactive” in [11]; “inactive” in the experiment with MYC, MYC (gene 4609); “inactive” in experiment [12]. The outcome in [13], in [14], in experiment [15], in experiment [16], in experiment [17] and in [18] was inactive. Further, the concentration at half-maximal activity (AC50) in [6] was 1320 nM (active).

In the case of `Cc1nc(-c2ccc3c(c2)CCN(CCC2CCC(NC(=O)/C=C/c4ccc(F)cc4)CC2)CC3)no1` (stereo not given), the compound was called inactive in [1], in experiment [2], in experiment [3], in experiment [4], in [5] and in experiment [19]. Also, the result in experiment [6], in experiment [7], in experiment [8], in experiment [9], in experiment [10] and in experiment [11] was inactive. In addition, the outcome with MYC, MYC (gene 4609) was “inactive”; in experiment [13], “inactive”; in experiment [14], “inactive”; in [15], “inactive”; in experiment [16], “inactive”; in experiment [17] it was “inactive”. For the same compound, in experiment [18], the compound was classed as inactive.

As for `Cc1ccccc1Cl`, the compound was classed as inactive in [1], in experiment [2], in experiment [3], in [4], in experiment [5] and in experiment [19]. Also, the compound was called inactive in experiment [6], in [7], in experiment [8], in [9], in experiment [10] and in experiment [11]. Besides, the outcome in the experiment with MYC, MYC (gene 4609) was “inactive”; in [13] it was “inactive”; in experiment [15], “inactive”; in experiment [16] it was “inactive”; in experiment [17], “inactive”; in experiment [18] it was “inactive”.

For the compound `COCCOCCOC`, the compound was classed as inactive in [1], in [4], in experiment [5], in [19], in experiment [6] and in experiment [10]. Also, the outcome in [11], in [13], in experiment [17] and in [18] was inactive. Further, the AC50 in experiment [2] was 870 nM (active); in [3], 683 nM (active); in experiment [7] it was 582 nM (active); in experiment [8] it was 983 nM (active); in experiment [9], 1210 nM (active); in the experiment with MYC, MYC (gene 4609) it was 966 nM (active). Moreover, the values for the half-maximal activity concentration (AC50) in experiment [14], in [15] and in experiment [16] were 2800 nM (active), 9920 nM (active) and 243 nM (active), respectively.

These data come from PubChem BioAssay (EPA / NIEHS).
